PubChem BioAssay (Tox21)
“And” between values parts separate entries of the source, which are not always exact repeats. Identical values can stand only once. Results filed as inconclusive are left out. More than one record can exist for a structure, and the calls need not agree. The source made the active and inactive calls. Unless noted, the call rests on the fitted dose curve.

Legend:
[1] = Nuclear factor erythroid 2-related factor 2/antioxidant responsive element (Nrf2/ARE) small molecule agonists: qHTS cell viability counter screen in human keratinocytes (AID 1919968; active means well fitted curve in the direction sought with a large enough effect in the repeat runs; an effect the other way counts as inactive or inconclusive; further: nearly all actives have a fitted effect of over 55% in size; further: potency means the concentration at half of the fitted maximal effect)
Summary of the method: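 KeratinoSens HaCaT cells, 1,500/well, preincubated 5 h, then exposed to compounds in DMSO for 23 h at 37 C/5% CO2. Viability read as CellTiter-Fluor fluorescence after 1 h, in the same wells as the ARE-luciferase read.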

[2] = Nuclear factor erythroid 2-related factor 2/antioxidant responsive element (Nrf2/ARE) small molecule agonists: luciferase reporter gene qHTS assay in human keratinocytes (AID 1919969); further: nearly all actives have a fitted effect of over 35% in size; further: potency means the concentration at half of the fitted maximal effect
[3] = target: Gonadotropin-releasing hormone receptor (Homo sapiens) (UniProt P30968); assay: Human gonadotropin-releasing hormone receptor (GnRHR) small molecule agonists, calcium flux assay in GnRHR-HEK293 cells (AID 1920063); further: nearly all actives have a fitted effect of over 35% in size
Summary of the method: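 HEK293 cells stably expressing human GnRHR were dye-loaded for 1 h at 37 C. Compound was added in agonist mode and fluorescence (Ex/Em 480/540) recorded kinetically for 3 min. Fifteen concentrations, triplicates.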

[4] = target: KiSS-1 receptor (Homo sapiens) (UniProt Q969F8); assay: Human kisspeptin (KISS1R) small molecule agonists, calcium flux assay in KISS1R-HEK293 cells (AID 1920064; active means well fitted curve in the direction sought with a large enough effect in the repeat runs; an effect the other way counts as inactive or inconclusive)
Summary of the method: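 HEK293 cells stably expressing human KISS1R were loaded with calcium dye for 1 h at 37 C, then given compound; fluorescence (Ex/Em 480/540) was read kinetically for 3 min. Fifteen concentrations, triplicate.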

[5] = G protein-coupled receptor (GPCR) small molecule agonists, calcium flux assay: HEK293 wild type cell line counter screen (AID 1920065)
Summary of the method: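 Wild-type HEK293 cells plated 18 h, loaded with calcium dye 1 h at 37 C, then compounds added in agonist mode (ATP as positive control). Kinetic fluorescence Ex/Em 480/540 recorded 3 min at 1 sec intervals; 15 concentrations, triplicate.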

[6] = p53 small molecule agonists, cell-based qHTS assay with human liver microsomes (AID 1963577)
Summary of the method: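 p53RE-bla reporter cells were pre-incubated 5 h at 37 C, then treated with compounds plus human liver microsomes (0.5 mg/mL final) and NADPH (0.5 mg/mL final) for 16 h at 37 C. Beta-lactamase activity was read by LiveBLAzer fluorescence after 2 h at room temperature.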

[7] = p53 small molecule agonists, cell-based qHTS assay with rat liver microsomes (AID 1963578)
Summary of the method: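 p53RE-bla cells were exposed to compounds together with rat liver microsomes (0.5 mg/mL final) and NADPH (0.5 mg/mL final) for 16 h at 37 C, then read by LiveBLAzer beta-lactamase fluorescence after 2 h at room temperature.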

[8] = p53 small molecule agonists, cell-based qHTS assay with human liver microsomes: qHTS cell viability counter screen (AID 1963579); further: nearly all actives have a fitted effect of over 45% in size; further: potency means the concentration at half of the fitted maximal effect
Summary of the method: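 p53RE-bla cells (4,000/well) were pre-incubated 5 h at 37 C, then given compounds in DMSO plus human liver microsomes (0.5 mg/mL final) and NADPH (0.5 mg/mL final) for 16 h at 37 C. Viability was read by CellTiter-Glo luminescence.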

[9] = p53 small molecule agonists, cell-based qHTS assay: qHTS cell viability counter screen (AID 1963581); further: nearly all actives have a fitted effect of over 45% in size; further: potency means the concentration at half of the fitted maximal effect
Summary of the method: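 p53RE-bla HCT-116 cells, compounds added 5 h after plating and incubated 16 h at 37 C. Cytotoxicity measured in the same wells as intracellular ATP by CellTiter-Glo luminescence after 30 min at room temperature.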

[10] = target: 5-hydroxytryptamine receptor 2A (Homo sapiens) (UniProt P28223); assay: 5-hydroxytryptamine receptor 2A (HTR2A) small molecule antagonists, cell-based qHTS assay (AID 1963586); further: nearly all actives have a fitted effect of over 45% in size; further: potency means the concentration at half of the fitted maximal effect
Summary of the method: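 Antagonist-mode intracellular calcium assay: DOI (4 nM) added after 5 min compound pre-incubation at room temperature to dye-loaded HTR2A-CHO cells. Fluorescence followed for 3 min, sampled every second.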

[11] = target: 5-hydroxytryptamine receptor 2A (Homo sapiens) (UniProt P28223); assay: 5-hydroxytryptamine receptor 2A (HTR2A) small molecule agonists, cell-based qHTS assay (AID 1963587); further: nearly all actives have a fitted effect of over 30% in size
Summary of the method: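 CHO cells stably expressing human HTR2A, plated 18 h, loaded with calcium dye 1 h at 37 C. Agonist mode: compounds added and intracellular calcium fluorescence recorded kinetically for 2 min at 1 sec intervals.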

[12] = target: Muscarinic acetylcholine receptor M1 (Homo sapiens) (UniProt P11229); assay: Cholinergic receptor muscarinic 1 (CHRM1) small molecule antagonists, cell-based qHTS assay (AID 1963588); further: nearly all actives have a fitted effect of over 40% in size; further: potency means the concentration at half of the fitted maximal effect
Summary of the method: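 CHRM1-CHO calcium-flux assay, antagonist mode. Cells were seeded 18 h, dye-loaded 1 h at 37 C and given compound for 5 min at RT, then acetylcholine was added at 50nM. FDSS fluorescence was read 3 min; 15 concentrations, three runs.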

[13] = target: Muscarinic acetylcholine receptor M1 (Homo sapiens) (UniProt P11229); assay: Cholinergic receptor muscarinic 1 (CHRM1) small molecule agonists, cell-based qHTS assay (AID 1963589); further: nearly all actives have a fitted effect of over 35% in size
Summary of the method: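 CHO cells stably expressing human CHRM1 were loaded with calcium dye for 1 h at 37 C, then compound was added in agonist mode. Intracellular calcium fluorescence was followed kinetically at 1 s intervals. Fifteen concentrations were tested in three independent runs.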

[14] = cAMP Responsive Elements (CRE) small molecule agonists, cell-based qHTS assay (AID 1963590)
Summary of the method: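 CRE-bla HEK 293T cells, 2,000/well in DMEM with 10% dialyzed FBS and 25 mM HEPES, pre-incubated 18 h at 37 C, then exposed to compound 3 h at 37 C. Beta-lactamase reporter read with LiveBLAzer B/G FRET substrate after 2 h at room temperature.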

[15] = cAMP Responsive Elements (CRE) small molecule antagonists, cell-based qHTS assay (AID 1963591; active means well fitted inhibition curve with a large enough effect in the signal ratio in the repeat runs, not every such curve was filed as active; the % refers to the signal ratio; further: potency means the concentration at half of the fitted maximal effect)
Summary of the method: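 CRE-bla HEK293T cells plated 18 h, then given compound plus NKH477 at 0.25 uM final for 3 h at 37C. Beta-lactamase reporter read with LiveBLAzer B/G FRET substrate after 2 h at room temperature.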

[16] = target: Beta-2 adrenergic receptor (Homo sapiens) (UniProt P07550); assay: Adrenergic beta2 receptor (ADRB2) small molecule antagonists, cell-based qHTS assay (AID 1963592); further: series mostly up to about 92 µM; nearly all actives have a fitted effect of over 50% in size
Summary of the method: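 Cells (CHO, stable ADRB2 overexpression) incubated 18-20hr at 37C; compounds added from DMSO; agonist mix (1nM isoproterenol, 100uM IBMX, 25uM Ro-20-1724) added; 0.5hr RT; d2-cAMP and anti-cAMP-cryptate added; 1hr RT; 665/615 nm read.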

[17] = target: Beta-2 adrenergic receptor (Homo sapiens) (UniProt P07550); assay: Adrenergic beta2 receptor (ADRB2) small molecule agonists, cell-based qHTS assay (AID 1963593);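 further: CHO cells stably overexpressing human ADRB2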
Summary of the method: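 CHO cells stably over-expressing ADRB2 were plated overnight at 37C, then dosed with compounds plus a stimulation mix containing 100uM IBMX and 25uM Ro-20-1724 for 0.5hr at room temperature. cAMP was measured by HTRF competition, 1hr.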

[18] = target: D(2) dopamine receptor (Homo sapiens) (UniProt P14416); assay: Dopamine D2 receptor (DRD2) small molecule agonists, cell-based qHTS assay (AID 1963594); further: nearly all actives have a fitted effect of over 35% in size
Summary of the method: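 HEK293 cells stably expressing human DRD2, pre-treated with PDE inhibitor Ro20-1724 (0.1 mM final) and compound 10 min at room temperature, then stimulated with NKH477 (200nM […]) for 30 min. cAMP read by HTRF (665/620 nm).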

[19] = target: D(2) dopamine receptor (Homo sapiens) (UniProt P14416); assay: Dopamine D2 receptor (DRD2) small molecule antagonists, cell-based qHTS assay (AID 1963595; active means well fitted inhibition curve with a large enough effect in the signal ratio in the repeat runs, with a control signal flat; the % refers to the signal ratio)
Summary of the method: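 Antagonist mode in DRD2-HEK293 cells: after compound addition with 0.1 mM Ro20-1724, cells received quinpirole (12 nM) and NKH477 (200 nM) for 30 min at room temperature; HTRF cAMP read after 1 h detection.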

Measured: Potency

Muscarinic acetylcholine receptor M1 (Homo sapiens), sequence (P11229 whole entry, looked up): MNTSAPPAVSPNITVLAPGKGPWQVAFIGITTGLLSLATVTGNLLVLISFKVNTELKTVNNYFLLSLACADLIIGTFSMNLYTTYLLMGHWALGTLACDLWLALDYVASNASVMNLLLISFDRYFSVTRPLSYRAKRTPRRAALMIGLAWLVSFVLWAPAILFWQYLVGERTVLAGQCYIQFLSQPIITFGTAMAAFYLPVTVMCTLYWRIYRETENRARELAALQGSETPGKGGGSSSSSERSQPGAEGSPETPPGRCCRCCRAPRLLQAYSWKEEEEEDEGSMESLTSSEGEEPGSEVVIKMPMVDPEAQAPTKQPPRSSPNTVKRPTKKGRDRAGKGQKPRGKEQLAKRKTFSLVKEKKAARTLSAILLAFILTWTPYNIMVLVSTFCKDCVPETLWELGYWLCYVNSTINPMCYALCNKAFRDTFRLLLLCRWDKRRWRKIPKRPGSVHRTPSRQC
D(2) dopamine receptor (Homo sapiens), sequence (P14416 whole entry, looked up): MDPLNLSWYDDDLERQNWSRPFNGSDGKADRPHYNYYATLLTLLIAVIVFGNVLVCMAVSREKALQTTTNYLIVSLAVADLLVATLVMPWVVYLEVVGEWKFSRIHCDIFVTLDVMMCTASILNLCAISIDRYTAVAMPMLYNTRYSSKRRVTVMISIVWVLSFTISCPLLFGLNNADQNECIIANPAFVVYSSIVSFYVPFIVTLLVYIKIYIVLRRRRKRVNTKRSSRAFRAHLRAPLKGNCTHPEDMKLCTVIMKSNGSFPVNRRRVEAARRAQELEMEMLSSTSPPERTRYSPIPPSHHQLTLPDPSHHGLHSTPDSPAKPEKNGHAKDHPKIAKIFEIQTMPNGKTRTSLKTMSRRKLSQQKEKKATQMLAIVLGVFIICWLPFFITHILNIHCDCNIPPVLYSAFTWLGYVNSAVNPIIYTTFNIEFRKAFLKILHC
5-hydroxytryptamine receptor 2A (Homo sapiens), sequence (P28223 whole entry, looked up): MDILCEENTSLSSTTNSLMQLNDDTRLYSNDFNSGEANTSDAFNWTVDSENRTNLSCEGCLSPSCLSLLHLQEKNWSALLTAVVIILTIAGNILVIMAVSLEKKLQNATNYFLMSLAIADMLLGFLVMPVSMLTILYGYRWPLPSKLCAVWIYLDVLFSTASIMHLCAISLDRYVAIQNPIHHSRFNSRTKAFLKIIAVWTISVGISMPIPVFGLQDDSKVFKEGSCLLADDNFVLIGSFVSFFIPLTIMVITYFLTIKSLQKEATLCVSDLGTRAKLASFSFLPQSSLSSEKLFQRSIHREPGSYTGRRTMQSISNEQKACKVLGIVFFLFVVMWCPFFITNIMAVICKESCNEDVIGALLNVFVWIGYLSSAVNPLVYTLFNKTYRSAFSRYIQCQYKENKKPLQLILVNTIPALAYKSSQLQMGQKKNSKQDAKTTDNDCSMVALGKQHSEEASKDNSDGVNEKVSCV
KiSS-1 receptor (Homo sapiens), sequence (Q969F8 whole entry, looked up): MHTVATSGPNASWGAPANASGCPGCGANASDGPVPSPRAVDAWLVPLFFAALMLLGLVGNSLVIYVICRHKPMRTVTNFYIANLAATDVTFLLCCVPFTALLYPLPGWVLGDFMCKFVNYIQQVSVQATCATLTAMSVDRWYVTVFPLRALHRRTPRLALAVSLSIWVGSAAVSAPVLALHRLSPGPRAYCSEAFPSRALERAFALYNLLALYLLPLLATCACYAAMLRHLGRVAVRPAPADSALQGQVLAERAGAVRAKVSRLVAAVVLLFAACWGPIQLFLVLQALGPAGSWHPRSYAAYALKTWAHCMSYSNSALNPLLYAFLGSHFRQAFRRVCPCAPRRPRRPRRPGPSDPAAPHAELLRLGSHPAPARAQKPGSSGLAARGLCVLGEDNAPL
Beta-2 adrenergic receptor (Homo sapiens), sequence (P07550 whole entry, looked up): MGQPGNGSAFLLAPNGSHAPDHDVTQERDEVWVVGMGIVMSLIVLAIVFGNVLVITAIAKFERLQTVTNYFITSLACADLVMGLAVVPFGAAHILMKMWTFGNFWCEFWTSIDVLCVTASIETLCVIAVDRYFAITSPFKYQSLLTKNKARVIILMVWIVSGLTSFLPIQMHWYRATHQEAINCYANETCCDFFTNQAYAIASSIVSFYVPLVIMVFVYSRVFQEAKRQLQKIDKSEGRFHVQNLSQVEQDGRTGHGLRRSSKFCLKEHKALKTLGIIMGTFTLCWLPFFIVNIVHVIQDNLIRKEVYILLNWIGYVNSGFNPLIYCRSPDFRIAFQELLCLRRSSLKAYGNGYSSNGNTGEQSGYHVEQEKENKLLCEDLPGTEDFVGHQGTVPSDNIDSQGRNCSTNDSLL
Gonadotropin-releasing hormone receptor (Homo sapiens), sequence (P30968 whole entry, looked up): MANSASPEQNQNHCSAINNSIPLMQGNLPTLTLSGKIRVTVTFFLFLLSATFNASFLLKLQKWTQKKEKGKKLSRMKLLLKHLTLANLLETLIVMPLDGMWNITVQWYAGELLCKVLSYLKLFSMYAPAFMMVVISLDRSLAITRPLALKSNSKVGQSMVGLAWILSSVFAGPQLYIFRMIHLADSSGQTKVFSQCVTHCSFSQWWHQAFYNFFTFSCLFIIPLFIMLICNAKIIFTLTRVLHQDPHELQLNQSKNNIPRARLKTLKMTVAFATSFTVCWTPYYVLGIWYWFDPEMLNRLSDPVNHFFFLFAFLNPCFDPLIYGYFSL

C=CC(C)(CCC=C(C)C)OC(=O)CC (configuration not stated)
inactive: all assays above

OCCCCl
not listed: [19]
inactive: all other assays above

CCCCC(CC)COCCO (configuration not stated)
inactive: all assays above

CCC(N)(CO)CO
inactive: all assays above

OCC(CO)N[C@H]1C[C@](O)(CO)[C@@H](O)[C@H](O)[C@H]1O
inactive: all assays above

NCCO
active: [12] 18.8 µM
inactive and 27.3 µM (active): [2]
inactive and 36.3 µM (active): [8]
not listed: [17]
inactive: all other assays above

CC(C)(C)S
not listed: [15] | [17]
inactive: all other assays above

CCCCCCCOC(C)=O
inactive: all assays above

C/C=C/c1ccc(OC)c(OC)c1
not listed: [14]
inactive: all other assays above

CCC(=O)OC(C)c1ccccc1 (configuration not stated)
not listed: [13] | [17]
inactive: all other assays above

CCCCC(CC)COC(=O)c1ccc(O)cc1 (configuration not stated)
active: [1] 27.2 µM and 30.6 µM | [8] 40.8 µM | [9] 40.6 µM | [10] 37.5 µM | [15] 40.3 µM
not listed: [14]
inactive: all other assays above

O=[N+]([O-])c1ccc2c(c1)Cc1ccccc1-2
inactive: all assays above

CCCCCCCCCCCCCC
inactive: all assays above

CN1C(=O)CC(C)(c2ccccc2)C1=O (configuration not stated)
not listed: [19]
inactive: all other assays above
